Experimental data published in PubChem BioAssay (Tox21).
“And” between values parts separate entries of the source, which are not always exact repeats. Equal values may be shown once. Results filed as inconclusive are left out. Some structures have more than one record in an assay (separate samples or runs), and their calls can disagree. The source made the active and inactive calls. Unless noted, calls follow the shape of the dose curve; as a rule, active = well fitted curve in the direction sought with a large enough effect in the repeat runs; inconclusive = weak or mixed curves; inactive = no such curve, though single readings can be large; an effect the other way counts as inactive or inconclusive.

How the values were obtained:
[1] = qHTS assay to identify small molecule antagonists of the glucocorticoid receptor (GR) signaling pathway - cell viability counter screen (AID 720693); also: nearly all actives have a fitted effect of over 55% in size; also: potency is read from the fitted curve at half-maximal effect
[2] = qHTS assay for identifying genotoxic compounds that show differential cytotoxicity against isogenic chicken DT40 cell lines with known DNA damage response pathways - wild type cell line (AID 743012); also: nearly all actives have a fitted effect of over 60% in size; also: potency is read from the fitted curve at half-maximal effect
Method in brief: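 300 wt DT40 cells/well; cpd (DMSO) pintool-transferred after ~0.5 h at 37 C/5% CO2; 40 h incubation; CellTiter-Glo added, 30 min RT; luminescence read.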

[3] = qHTS assay for identifying genotoxic compounds that show differential cytotoxicity against isogenic chicken DT40 cell lines with known DNA damage response pathways - Rev3 mutant cell line (AID 743014); also: nearly all actives have a fitted effect of over 55% in size; also: potency is read from the fitted curve at half-maximal effect
[4] = qHTS assay for identifying genotoxic compounds that show differential cytotoxicity against isogenic chicken DT40 cell lines with known DNA damage response pathways - Rad54/Ku70 mutant cell line (AID 743015); also: nearly all actives have a fitted effect of over 60% in size; also: potency is read from the fitted curve at half-maximal effect
[5] = qHTS assay to identify small molecule antagonists of the androgen receptor (AR) signaling pathway - cell viability counter screen (AID 743033; also: nearly all actives have a fitted effect of over 45% in size; also: potency is read from the fitted curve at half-maximal effect)
[6] = target: Androgen receptor (Homo sapiens) (UniProt P10275); experiment: qHTS assay to identify small molecule agonists of the androgen receptor (AR) signaling pathway (AID 743036; active = well fitted activation curve with a large enough effect in the signal ratio in the repeat runs, with a control signal flat, not every such curve was filed as active; the % refers to the signal ratio)
Method in brief: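 Activation was read as beta-lactamase FRET signal from LiveBLAzer B/G substrate, added for 2 h at room temperature. Before that, GeneBLAzer AR-UAS-bla GripTite (HEK293) cells had 16 h compound exposure at 37C.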

[7] = target: Androgen receptor (Homo sapiens) (UniProt P10275); experiment: qHTS assay to identify small molecule agonists of the androgen receptor (AR) signaling pathway using the MDA cell line (AID 743040; also: nearly all actives have a fitted effect of over 20% in size; also: potency is read from the fitted curve at half-maximal effect)
Method in brief: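 Cell-based luciferase reporter: MDA-kb2, MMTV promoter (AR + GR response elements). 16 h compound exposure at 37C; ONE-Glo, 30 min RT, luminescence.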

[8] = qHTS assay to identify small molecule antagonists of the androgen receptor (AR) signaling pathway using the MDA cell line - cell viability counter screen (AID 743041; also: nearly all actives have a fitted effect of over 45% in size; also: potency is read from the fitted curve at half-maximal effect)
Method in brief: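 In this qHTS counter assay, fluorescence intensity after CellTiter-Fluor addition indicated viability of MDA-kb2 AR-luc cells given compounds and R1881 for 16 h at 37C.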

[9] = target: Androgen receptor (Homo sapiens) (UniProt P10275); experiment: qHTS assay to identify small molecule antagonists of the androgen receptor (AR) signaling pathway using the MDA cell line (AID 743042; also: nearly all actives have a fitted effect of over 55% in size; also: potency is read from the fitted curve at half-maximal effect)
Method in brief: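 MDA-kb2 cells (human breast carcinoma, stably carrying an MMTV-luciferase reporter responsive to AR and GR) were plated at 3,000 cells/well and preincubated 5 hr at 37C, then given compound plus R1881 agonist for 16 h. ONE-Glo luminescence was read.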

[10] = target: Androgen receptor (Homo sapiens) (UniProt P10275); experiment: qHTS assay to identify small molecule antagonists of the androgen receptor (AR) signaling pathway (AID 743035; active = well fitted inhibition curve with a large enough effect in the signal ratio in the repeat runs, not every such curve was filed as active; the % refers to the signal ratio)
Method in brief: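 In this cell-based reporter screen, compounds were tested in concentration series against R1881-activated HEK293 cells expressing beta-lactamase under UAS control; after 16 h at 37C, FRET substrate was added and fluorescence read 2 h later.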

Measured: Potency

Sequence of Androgen receptor (Homo sapiens) (P10275 whole entry, looked up): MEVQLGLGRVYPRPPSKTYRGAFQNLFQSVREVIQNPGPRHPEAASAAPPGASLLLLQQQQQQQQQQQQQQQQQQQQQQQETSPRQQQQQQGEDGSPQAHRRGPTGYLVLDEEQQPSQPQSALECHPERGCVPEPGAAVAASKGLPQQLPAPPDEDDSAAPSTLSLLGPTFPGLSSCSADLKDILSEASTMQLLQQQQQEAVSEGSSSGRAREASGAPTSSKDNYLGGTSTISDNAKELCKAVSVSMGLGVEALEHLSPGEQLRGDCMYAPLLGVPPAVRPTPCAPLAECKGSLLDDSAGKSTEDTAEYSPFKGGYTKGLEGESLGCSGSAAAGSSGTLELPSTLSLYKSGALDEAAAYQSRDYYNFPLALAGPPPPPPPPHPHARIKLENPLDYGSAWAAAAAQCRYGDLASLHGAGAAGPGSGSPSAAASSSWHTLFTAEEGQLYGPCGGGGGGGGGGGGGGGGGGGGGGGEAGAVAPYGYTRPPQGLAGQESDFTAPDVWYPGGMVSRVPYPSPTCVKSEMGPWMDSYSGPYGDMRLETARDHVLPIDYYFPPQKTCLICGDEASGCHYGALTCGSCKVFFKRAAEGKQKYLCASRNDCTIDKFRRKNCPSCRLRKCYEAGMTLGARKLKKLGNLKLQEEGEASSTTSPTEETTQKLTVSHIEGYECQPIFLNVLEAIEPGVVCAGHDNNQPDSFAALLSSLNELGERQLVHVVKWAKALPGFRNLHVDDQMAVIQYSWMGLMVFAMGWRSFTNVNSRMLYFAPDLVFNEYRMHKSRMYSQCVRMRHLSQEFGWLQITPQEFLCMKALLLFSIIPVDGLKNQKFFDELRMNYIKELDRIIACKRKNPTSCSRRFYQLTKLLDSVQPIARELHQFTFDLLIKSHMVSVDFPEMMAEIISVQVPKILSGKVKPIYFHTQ

S=C=NCc1ccccc1
inactive: [1] | [2] | [3] | [4] | [5] | [6] | [7] | [8] | [9]

COC(=O)C(C)N(C(=O)Cc1ccccc1)c1c(C)cccc1C (stereo not drawn)
active: [2] 8.63 µM | [3] 9.69 µM | [4] 15.4 µM
inactive: [1] | [5] | [7] | [8]

Cc1ccccc1C(=O)Nc1cccc(OC(C)C)c1
active: [2] 48.6 µM | [3] 30.6 µM | [4] 48.6 µM
inactive: [1] | [5] | [7] | [8] | [9]

BrCC(Br)C1CCC(Br)C(Br)C1 (stereo not drawn)
active: [7] 1.36 µM
inactive: [1] | [2] | [3] | [4] | [5] | [10] | [6] | [8] | [9]

O=[N+]([O-])C(Br)(CO)CO
inactive: [1] | [5] | [6] | [7] | [8] | [9]
active: [2] 8.41 µM and 6.11 µM | [3] 18.8 µM and 7.7 µM | [4] 26.6 µM and 12.2 µM

CCn1cc[n+](C)c1
inactive: [1] | [2] | [3] | [4] | [5] | [8]

Cc1ccc2ccccc2c1
inactive: [1] | [2] | [3] | [4] | [5] | [10] | [6] | [7] | [8] | [9]

CCCCN(N=O)C(=N)N[N+](=O)[O-]
inactive: [1] | [5] | [10] | [6] | [7] | [8]
active: [2] 17.6 µM | [3] 1.57 µM | [4] 2.79 µM

Cc1ccc(N)cc1C
inactive: [1] | [2] | [3] | [4] | [5] | [8]

CCCCN=C=O
inactive: [1] | [2] | [3] | [4] | [5] | [8]

ClCC(Br)CBr (stereo not drawn)
inactive: [1] | [2] | [3] | [4] | [5] | [8]

CCOc1ccc(C(C)(C)COCc2cccc(Oc3ccccc3)c2)cc1
inactive: [1] | [2] | [3] | [4] | [5] | [8]

CCC(Cl)CCl (stereo not drawn)
inactive: [1] | [2] | [3] | [4] | [5] | [8]

CCC(C)(NC(=O)c1cc(Cl)c(C)c(Cl)c1)C(=O)CCl (stereo not drawn)
active: [1] 43.9 µM | [2] 6.9 µM | [3] 12.3 µM | [4] 9.75 µM | [5] 24.7 µM

CC(c1ccc(O)cc1)(c1ccc(O)cc1)c1ccc(O)cc1
inactive: [1] | [5] | [8]
active: [2] 27.3 µM | [3] 38.6 µM | [4] 54.5 µM

O=S(=O)(O)C(F)(F)C(F)(F)C(F)(F)C(F)(F)F
inactive: [1]

CC1CC(CC2CCC(N)C(C)C2)CCC1N (stereo not drawn)
active: [2] 7.82 µM | [3] 2.47 µM | [4] 9.85 µM | [8] 31.1 µM
inactive: [1] | [5] | [6] | [7] | [9]

Cl/C=C\C[N+]12CN3CN(CN(C3)C1)C2
inactive: [1] | [5] | [6] | [7] | [8] | [9]
active: [2] 48.6 µM | [3] 30.6 µM | [4] 43.3 µM

C=CCOC(C)=O
inactive: [1] | [2] | [3] | [4] | [5] | [10] | [6] | [7] | [8] | [9]

COP(=S)(OC)Oc1ccc([N+](=O)[O-])cc1Cl
inactive: [1] | [2] | [3] | [4] | [5] | [7] | [9]

O=C(O)C(F)(F)C(F)(F)C(F)(F)C(F)(F)C(F)(F)C(F)(F)C(F)(F)C(F)(F)C(F)(F)F
inactive: [1] | [2] | [3] | [4] | [5] | [8]

Clc1cc(Cl)c(Cl)c(Cl)c1
inactive: [1] | [2] | [3] | [4] | [5] | [8]

C/C(=C\c1ccccc1)[N+](=O)[O-]
active: [1] 17.4 µM | [2] 5.45 µM | [3] 4.33 µM | [4] 4.33 µM | [5] 24.5 µM | [9] 27.3 µM
inactive: [7]

O=Cc1ccc2c(c1)OCO2
inactive: [1] | [2] | [3] | [4] | [5] | [8]

O=C(Nc1ccccc1)Nc1cnns1
active: [2] 54.4 µM | [3] 54.4 µM | [4] 30.6 µM
inactive: [1]

CC[C@H]1C[C@H]2[C@@H]3CCC4=CC(=O)CC[C@@H]4[C@H]3CC[C@]2(C)[C@H]1O
active: [2] 16.8 µM | [3] 29.8 µM | [4] 21.1 µM
inactive: [1] | [5] | [8]

Clc1ccc(C(OCCN2CCCCC2)c2ccccc2)cc1 (stereo not drawn)
inactive: [1]
active: [2] 3.59 µM | [3] 11.4 µM | [4] 10.1 µM

O=C(C(Cl)(Cl)Cl)C(Cl)(Cl)Cl
inactive: [1] | [2] | [3] | [4] | [5] | [10] | [6] | [7] | [8] | [9]

CCOC(=O)[C@]1(c2ccccc2)Oc2ccccc2[C@@H]1N
inactive: [1]
active: [2] 48.6 µM | [3] 4.86 µM | [4] 24.3 µM

CC(=O)NC1CCSC1=O (stereo not drawn)
inactive: [1] | [2] | [3] | [4] | [5] | [10] | [6] | [7] | [8] | [9]

O=NN1CCCCCC1
inactive: [1] | [2] | [3] | [4] | [5] | [10] | [6] | [7] | [8] | [9]

COP(=S)(OC)Oc1cc(Cl)c(I)cc1Cl
inactive: [1] | [2] | [3] | [4] | [5] | [7] | [8] | [9]

Brc1ccccc1
inactive: [1] | [2] | [3] | [4] | [5] | [10] | [6] | [7] | [8] | [9]

CN1C[C@H](CNC(=O)OCc2ccccc2)C[C@@H]2c3cccc4c3c(cn4C)C[C@H]21
active: [2] 5.96 µM | [3] 8.41 µM | [4] 8.41 µM
inactive: [1]

Nc1nc(N)nc(N)n1
inactive: [1] | [2] | [3] | [4] | [5] | [8]

CCOC(=O)CBr
inactive: [1] | [2] | [3] | [4] | [5] | [8]

ClCc1ccccc1
inactive: [1] | [2] | [3] | [4] | [5] | [8]

O=[N+]([O-])c1ccccc1CCl
inactive: [1] | [2] | [3] | [4] | [5] | [8]

CC(Cl)Cl
inactive: [1] | [2] | [3] | [4] | [5] | [8]

CN(N=O)c1ccc([N+](=O)[O-])cc1
inactive: [1] | [2] | [3] | [4] | [5] | [8]

CCOP(=S)(OCC)SCn1nnc2ccccc2c1=O
active: [2] 7.7 µM | [3] 7.7 µM | [4] 9.69 µM | [5] 24.5 µM | [8] 61.1 µM
inactive: [1]

CC/C(=N\OC/C=C/Cl)C1=C(O)CC(C2CCOCC2)CC1=O (stereo not drawn)
inactive: [1] | [2] | [3] | [4] | [5] | [8]

BrCCCCBr
inactive: [1] | [2] | [3] | [4] | [5] | [8]

ClCCCCBr
inactive: [1] | [2] | [3] | [4] | [5] | [8]

C=C(C#N)CCC#N
inactive: [1] | [2] | [3] | [4] | [5] | [8]

O=C(N[C@H](c1ccccc1)[C@@H]1CN2CCC1CC2)c1c(Cl)ccc(C(F)(F)F)c1Cl
active: [2] 22 µM | [3] 39.2 µM | [4] 24.7 µM
inactive: [1] | [5] | [8]

CC(O)(CS(=O)(=O)c1ccc(F)cc1)C(=O)Nc1ccc(C#N)c(C(F)(F)F)c1 (stereo not drawn)
active: [2] 26.6 µM | [3] 10.6 µM and 28.3 µM | [4] 23.7 µM and 28.3 µM
inactive: [1] | [5] | [8]

O=[N+]([O-])c1ccc(F)c([N+](=O)[O-])c1
active: [8] 55 µM
inactive: [1] | [2] | [3] | [4] | [5]

CCC(Br)(CC)C(=O)NC(N)=O
active: [3] 54.5 µM
inactive: [1] | [2] | [4] | [5] | [8]

COCC(C)N(C(=O)CCl)c1c(C)csc1C (stereo not drawn)
inactive and 17.2 µM (active): [2] | [4]
inactive: [1] | [5] | [8]
inactive and 15.4 µM (active): [3]

N#Cc1ccc(Cl)cc1
inactive: [1] | [2] | [3] | [4] | [5] | [8]

CCBr
inactive: [1] | [2] | [3] | [4] | [5] | [8]

C=CC(=O)OCC(C)C
inactive: [1] | [2] | [3] | [4] | [5] | [8]

c1ccc(CN2CCNCC2)cc1
inactive: [1] | [2] | [3] | [4] | [5] | [8]

O=C(O)C(F)(F)C(F)(F)C(F)(F)C(F)(F)C(F)(F)C(F)(F)C(F)(F)C(F)(F)C(F)(F)C(F)(F)F
inactive: [1] | [2] | [3] | [4] | [5] | [8]

CCOP(=S)(OCC)SCSCC
inactive: [1] | [5] | [8]
active: [2] 54.5 µM | [3] 27.3 µM | [4] 48.6 µM

Cl/C=C\Cl
inactive: [1] | [2] | [3] | [4] | [5] | [8]
